# Hits are enriched below; roughly 10% of the tested compounds scored in any of these assays.
# GPT2 inhibitor: GPT2 alanine aminotransferase inhibition. Q8TD30. Recombinant GPT2, coupled pyruvate oxidase/HRP Amplex Red fluorescence. Potency, µM (doses to about 57.7 µM), without a hit: at the top dose activity change, negative = inhibition, hits mostly inhibitors. hit rate 0.25% among 100,000. AID 1671188; note: nearly all actives have a fitted effect of over 60% in size
#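 Recombinant GPT2 (10ng/uL) with 250uM a-KG and 2mM L-alanine, 30 min at room temperature, in HEPES pH 7.5 buffer. Pyruvate detected by pyruvate oxidase/HRP/Amplex Red fluorescence after 30 min in the dark; AOA (50uM) as positive control.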
# NIH3T3 tox: cytotoxic compounds in NIH 3T3 cells; NIH 3T3 viability, CellTiter-Glo ATP luminescence, 48-72 h; Potency, µM (series often up to 96.7 µM), inactives show at the top dose activity change, negative = cytotoxicity, actives largely listed as inhibitors; hit rate 4.3% among 94,000; note: nearly all actives have a fitted effect of over 55% in size
#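 Cells were seeded at 400 per well, treated with pin-transferred compound, and kept 48 or 72 hr at 37 °C before CellTiter-Glo addition and luminescence imaging of cellular ATP.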
# FLuc inh: blocks purified firefly luciferase enzyme activity; purified P. pyralis luciferase, luminescence, biochemical; Potency, µM (titrated, usually from 115 µM), most hits filed as inhibitors; hit rate 2.5% among 76,000; note: nearly all actives have a fitted effect of over 65% in size
#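 Cell-free enzyme assay, 10nM P. pyralis luciferase, luciferin and ATP each at 10uM. Inhibition profiled over a 6-point titration, read as luminescence.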
# hNpr1 antagonist: antagonists of human natriuretic peptide receptor Npr1 | P16066 | HEK293 hNpr1 GloSensor cGMP, ANP-stimulated luminescence | Potency, µM (highest dose often 46.3 µM), for the others: at the highest dose activity change, negative = inhibition, usual class: inhibitors | hit rate 1.6% among 76,000 | AID 1347048; calls by dose curve; note: nearly all actives have a fitted effect of over 60% in size
#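 HEK293 cells stably expressing human Npr1 and cGMP GloSensor pGS-40F, loaded 2 h with 2% GloSensor reagent, given compound 30 min at room temperature. Luminescence read before and 20 min after 0.1 nM hNppA.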
# HEK293 tox: kills HEK 293 cells. HEK 293 viability, ATP luminescence (CellTiter-Glo), 48-72 h. Potency, µM (titrated, usually from 115 µM), without a hit: top-dose activity change, negative = cytotoxicity, most hits filed as inhibitors. hit rate 6.6% among 94,000. AID 1345083; note: nearly all actives have a fitted effect of over 60% in size
#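 HEK 293 seeded at 250 cells/well receive compound via pintool. After 48 or 72 hr at 37 degree Celsius, 5% CO2 and 95% humidity, CellTiter-Glo is dispensed and luminescence read following 10 min at room temperature.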
# Numbers without * were called inactive; i = inactive; u = inconclusive; x = no result shown; [ ] = remark or other dose. Unless noted, calls come from the whole dose curve; as a rule, active = well fitted curve in the direction sought with a large enough effect; inconclusive = small, poorly fitted or top-dose-only effect, or another doubt; inactive = no such curve, though single readings can be large; an effect the other way counts as inactive or inconclusive. % is set by controls: 0 for no effect and ±100 for the full control effect; potency is the fitted concentration of half-maximal effect.
SMILES,GPT2 inhibitor,NIH3T3 tox,FLuc inh,hNpr1 antagonist,HEK293 tox
CC(C)N1CCC(O)(c2csc(CN3CCN(C)CC3)n2)CC1,-3.9%[88.5 µM],-5.1%[174 µM],i,1.9%[70.6 µM],-15.9%[172 µM]
O=C(NCCN1CCOCC1)[C@H]1C[C@@H](O)[C@H](O)[C@@H]2N=C(Nc3ccc(-n4cccn4)cc3)S[C@@H]21,i,-15.8%,35.5µM*,-0.2%,-18.3%
COC1CCN(S(=O)(=O)N2C[C@H](c3ccc(C)o3)[C@@H](N)C2)CC1,2.1%,-19.7%,i,1.0%,-6.4%
Cc1ccc(-c2ccc3nnc(CNC(=O)Cc4cccc(C)c4)n3n2)cc1,i,-5.8%,i,4.5%,-11.2%
O=C(Nc1ccc(Cl)cc1)N1Cc2[nH]cnc2C[C@H]1c1nc(-c2ccc(F)c(Cl)c2)no1,2.0%,25.1µM*,7.94µM*,u,u
Cc1ccc(C2Cn3nnc(C(=O)N4CCC(C(=O)NCC5CC5)CC4)c3CO2)cc1 (stereo not given),3.0%,3.4%,25.1µM*,-4.1%,-6.8%
COc1cccc(-c2cc(-c3ccncc3)c3cncn3c2)c1OC,-11.8%[88.5 µM],u,i,-3.5%[70.6 µM],89.1µM*
COCC1CN(Cc2ccccc2)[S+](=O)([O-])c2cccnc2O1 (stereo not given),i,-30.9%[46.1 µM],x,x,u
COc1cccc(-c2ccccc2NC(=O)C2CCN(Cc3ccc(F)cc3)CC2)c1,3.7%,22.4µM*,i,-25.5%,31.6µM*
COc1ccc(C2(C(=O)N3c4ccccc4CC3c3noc(C4CCOCC4)n3)CC2)cc1 (stereo not given),-8.8%,u,25.1µM*,-3.7%,u
O=C(c1ccc2ncccc2c1)N1CCCN(c2cc(-c3ccc(Cl)cc3)[nH]n2)CC1,-21.5%,u,i,u,35.5µM*
COc1cc(NC(=O)c2cnc(-c3ccc(F)cc3)nc2-c2ccncc2)cc(OC)c1,3.7%,u,i,-19.6%,u
CN1CCN(C(=O)c2cc3cc(Cl)ccc3[nH]2)CC1,i,x,x,x,x
O=C(NCc1ccccc1)N1CC(Oc2cccc(-c3nc(-c4ccccc4)no3)c2)C1,i,u,i,-19.5%,17.8µM*
Fc1ccc(-c2ccc3ncc(Nc4ccc5c(c4)OCO5)n3n2)cc1,u,u,i,-11.0%[70.6 µM],79.4µM*
Cc1ccc2c(n1)OC1(CCCC1)CN(Cc1ccc3c(c1)OCO3)C2=O,i,u,x,x,u
O=C(NCc1cccs1)c1ccc2nnc(Cc3ccc(Cl)cc3)n2c1,-6.3%,u,x,x,44.7µM*
CCN1c2cc(C(=O)Nc3cccc(SC)c3)ccc2C(=O)N2CCCCC21 (stereo not given),i,u,i,1.4%,22.4µM*
COc1ccc(-c2cc(N3CCCN(C(=O)c4ccc(C(C)(C)C)cc4)CC3)n[nH]2)cc1,0.4%,u,i,-1.1%,39.8µM*
CN(C)c1cccc(-c2cnc(Nc3cccnc3)c3c2CCO3)c1,2.3%[88.5 µM],50.1µM*,39.8µM*,u,63.1µM*
COc1ccc(-c2onc(C)c2C(=O)NCCc2cccs2)cc1,0.6%,-31.3%,i,-14.0%,35.5µM*
Cc1ccc(-c2cn3c(n2)CO[C@@H](CNS(C)(=O)=O)C3)cc1,4.8%[88.5 µM],-11.5%[174 µM],i,3.7%[70.6 µM],1.0%[172 µM]
Cc1noc(C)c1-c1cc(-c2cccc3cc[nH]c23)cn2cncc12,-30.1%[88.5 µM],28.2µM*,i,u,u
O=C(CCC1CCN(S(=O)(=O)c2ccccc2)CC1)NCc1ccccc1,i,u,i,-10.6%,u
CCOc1cc(C(=O)Nc2ccc(Cl)c(-c3nc4ccccc4[nH]3)c2)cc(OCC)c1OCC,1.7%,x,x,x,x
SMILES,GPT2 inhibitor,NIH3T3 tox,FLuc inh,hNpr1 antagonist,HEK293 tox
CCc1nc2c(c(-c3ccc(Cl)cc3)n1)CN(C(=O)Cc1cccc(Cl)c1)CC2,-1.6%,u,i,0.3%,u
CCOc1ccc(CN2CCN(Cc3nc4ccccc4[nH]3)CC2CCO)cc1 (stereo not given),1.0%,-22.4%,i,10.5%,-16.3%
c1ccc(-c2nnc3ccc(Nc4ccc(N5CCOCC5)cc4)nn23)nc1,-25.7%[88.5 µM],u,u,-4.8%[70.6 µM],63.1µM*
CN(C)c1cccc(Oc2nnnn2[C@H]2CO[C@H]3[C@@H]2OC[C@@H]3NC(=S)Nc2cccc(C#N)c2)c1,0.2%,u,i,-4.6%,44.7µM*
O=C(CCc1conc1-c1ccccc1F)NCc1cccc(Br)c1,i,u,i,0.8%,-20.9%
O=C(NC1CCN(c2nccc(Nc3ccccc3Cl)n2)CC1)c1ccccc1,4.8%,u,x,x,39.8µM*
Cc1cccc(NC(=O)c2ccc3c(c2)N(C)C2CCCCN2C3=O)c1 (stereo not given),0.8%,u,28.2µM*,-1.0%,u
O=C(NC1CCN(c2ccc3nnc(-c4ccccc4)n3n2)CC1)c1ccccc1,x,-5.3%,x,x,u
O=C(NCCc1ccc(Cl)cc1)c1nc(-c2ccc(Cl)cc2Cl)c2cnccn12,-1.5%,-26.0%,x,x,u
COc1ccc(CC(=O)NC2CCCc3c2[nH]c2c(Cl)cccc32)cc1OC (stereo not given),i,12.6µM*,i,u,28.2µM*
CCn1nccc1C(=O)N1CC(Oc2ccc(-c3nc(-c4ccccc4)no3)cc2)C1,i,u,u,4.47µM*,11.2µM*
COC(=O)[C@@H]1Cc2c([nH]c3ccccc23)[C@H]2C[C@@H](N3CCOCC3)C[C@@H](c3ccc(C(F)(F)F)cc3)N21,u,25.1µM*,i,4.2%,22.4µM*
Cc1c(C(C)NC(=O)Cc2c[nH]c3ccccc23)cnn1-c1ccccn1 (stereo not given),2.0%,-23.1%,i,-3.9%,u
COc1ccccc1-c1cccc(CN2CCCC(C(=O)Nc3ccc(F)cc3)C2)c1 (stereo not given),i,u,x,x,12.6µM*
COc1cc(CN2CCC3(CCNCC3)C2)cc(OC)c1OC,-12.0%,-19.5%,i,4.3%,u
COc1ccc(F)cc1-c1cccc(C(=O)NCCNC(=O)NC2CCCC2)c1,0.9%,u,x,x,u
CC1CCCN(C(=O)C2CCCN(c3cnc4nccnc4c3)C2)C1 (stereo not given),i,-18.8%,i,2.8%,7.2%
Cn1cnnc1CC1CCN(Cc2nc3ccccc3n2C)CC1,i[11.5 µM],1.4%,i,-0.1%,i
O=C(OCc1ccccc1)N1CCOCC12CCN(Cc1ccncc1)CC2,i,35.5µM*,i,-5.3%[70.6 µM],50.1µM*
O=C(NC[C@@H]1CCCN1)C1CCN(c2nc(-c3ccccc3)nc3c2CCC3)CC1,-4.4%,22.4µM*,i,-6.4%,31.6µM*

# Bioassay records as filed in PubChem BioAssay.
